What all share (assay): growth (OD600 after 10 h); higher = more growth (less inhibition)
Assay [1] deals with E. coli TESEC Alr+ wild-type control. Particulars: compound 0.1 mM; raw OD600 reference: median of DMSO wells 0.241, cell-free background 0.041. The protocol: (§1)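 TESEC Mtb Alr E. coli, or the Alr+ wild-type control, in 384-well plates with Prestwick library compounds at 0.1 mM and 1% DMSO, across arabinose induction levels of 1E3 to 1E7 nM. Growth is read as OD600 after 10 h at 37 °C in triplicate biological replicates.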

For assay [2], the system named is E. coli TESEC Mtb Alr. The note with it: compound 0.1 mM. The protocol: as §1
Another assay deals with E. coli TESEC Mtb Asd. Particulars: compound 0.1 mM. As to the method:
(§2)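 TESEC E. coli strains in which the native enzyme is deleted and replaced by arabinose-inducible Mtb Asd, DapB, CysH or TrpD, each grown in its selective medium. Strains were screened against the Prestwick library at 0.1 mM and 1% DMSO in 384-well format at low and high arabinose induction. Growth is read as OD600 after 10 h in triplicate.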

A further assay relates to E. coli TESEC Mtb DapB. Particulars: compound 0.1 mM. The protocol:
as §2

Assay [3] concerns E. coli TESEC Mtb Alr. The note with it: compound 0.1 mM. The protocol:
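TESEC Mtb Alr E. coli (ΔaraC ΔtolC ΔentC Δalr ΔdadX, arabinose-inducible Mtb Alr) or the Alr+ wild-type control strain, grown in defined M9-fructose medium without D-alanine in 96-well plates with Prestwick library compounds at 0.1 mM and 1% DMSO. Low Alr induction is 0.1 µM arabinose and high induction is 10 mM arabinose.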
This is another data set of the same source.

The mark [4] stands for this setting: arabinose 1000 nM, raw OD600 reference: median of DMSO wells 0.294, cell-free background 0.041.
The mark [5] stands for this setting: arabinose 10000 nM, raw OD600 reference: median of DMSO wells 0.264, cell-free background 0.041.
The mark [6] stands for this setting: arabinose 100000 nM, raw OD600 reference: median of DMSO wells 0.201, cell-free background 0.041.
The mark [7] stands for this setting: arabinose 1000000 nM, raw OD600 reference: median of DMSO wells 0.193, cell-free background 0.041.
The mark [8] stands for this setting: arabinose 10000000 nM, raw OD600 reference: median of DMSO wells 0.146, cell-free background 0.041.
The mark [9] stands for this setting: arabinose induction (level): High, raw OD600 reference: median of DMSO wells 0.331, cell-free background 0.041.
Where [10] appears, read: arabinose induction (level): Low, raw OD600 reference: median of DMSO wells 0.417, cell-free background 0.041.
The mark [11] stands for this setting: arabinose induction (level): High, raw OD600 reference: median of DMSO wells […], cell-free background 0.041.
Setting [12] is: arabinose induction (level): Low, raw OD600 reference: median of DMSO wells 0.227, cell-free background 0.041.
The mark [13] stands for this setting: arabinose 100 nM, raw OD600 reference: median of DMSO wells 0.413, cell-free background 0.052.
The mark [14] stands for this setting: arabinose 10000000 nM, raw OD600 reference: median of DMSO wells […], cell-free background 0.052.

Where a name gives a salt, the structure may show the parent alone. ± gives the standard deviation of the averaged measurements.

Regarding `C[N+]1(C)CCOC(O)(c2ccc(-c3ccc(C4(O)C[N+](C)(C)CCO4)cc3)cc2)C1` (centres undefined) [Hemicholinium bromide], the growth in assay [1] came to 0.227 ± 0.013; in the assay on E. coli TESEC Mtb Alr [2] (setting [4]) it was 0.298 ± 0.02; in the assay with E. coli TESEC Mtb Alr [2] (setting [5]), 0.276 ± 0.0044; in the assay on E. coli TESEC Mtb Alr [2] (setting [6]), 0.229 ± 0.025; with E. coli TESEC Mtb Alr [2] (setting [7]), 0.1741 ± 0.00078; in the assay on E. coli TESEC Mtb Alr [2] (setting [8]), 0.195 ± 0.0053. In addition, the growth in the assay with E. coli TESEC Mtb Asd (setting [9]) is 0.352 ± 0.026; in the assay on E. coli TESEC Mtb Asd (setting [10]), 0.281 ± 0.069; in the assay on E. coli TESEC Mtb DapB (setting [11]), 0.21 ± 0.012; in the assay on E. coli TESEC Mtb DapB (setting [12]), 0.217 ± 0.021; in the assay on E. coli TESEC Mtb Alr [3] (setting [13]), 0.403 ± 0.0081; in the assay on E. coli TESEC Mtb Alr [3] (setting [14]) it was 0.397 ± 0.015.
For `CC(C)c1c(CN(C)C(C)Cc2ccccc2)n(C)n(-c2ccccc2)c1=O` (centres undefined) [Famprofazone], the growth in assay [1] stood at 0.219 ± 0.0093; with E. coli TESEC Mtb Alr [2] (setting [4]), 0.279 ± 0.013; with E. coli TESEC Mtb Alr [2] (setting [5]) it was 0.27 ± 0.014; with E. coli TESEC Mtb Alr [2] (setting [6]), 0.154 ± 0.0078; in the assay on E. coli TESEC Mtb Alr [2] (setting [7]), 0.131 ± 0.0042; in the assay with E. coli TESEC Mtb Alr [2] (setting [8]), 0.154 ± 0.0085. The growth with E. coli TESEC Mtb Asd (setting [9]) amounted to 0.425 ± 0.02; in the assay on E. coli TESEC Mtb Asd (setting [10]), 0.486 ± 0.087; in the assay on E. coli TESEC Mtb DapB (setting [11]), 0.202 ± 0.0043; in the assay with E. coli TESEC Mtb DapB (setting [12]) it was 0.236 ± 0.04; in the assay on E. coli TESEC Mtb Alr [3] (setting [13]), 0.406 ± 0.0053; with E. coli TESEC Mtb Alr [3] (setting [14]) it was 0.269 ± 0.0074.
Regarding `C[C@@]12N[C@@H](Cc3ccccc31)c1ccccc12` [(-)-MK 801 hydrogen maleate], the growth in assay [1] stood at 0.226 ± 0.014; with E. coli TESEC Mtb Alr [2] (setting [4]), 0.29 ± 0.013; in the assay with E. coli TESEC Mtb Alr [2] (setting [5]), 0.247 ± 0.0096; with E. coli TESEC Mtb Alr [2] (setting [6]), 0.138 ± 0.0052; in the assay on E. coli TESEC Mtb Alr [2] (setting [7]), 0.113 ± 0.0073; in the assay on E. coli TESEC Mtb Alr [2] (setting [8]) it was 0.132 ± 0.0029. Further, the growth in the assay with E. coli TESEC Mtb Asd (setting [9]) amounted to 0.244 ± 0.014; with E. coli TESEC Mtb Asd (setting [10]), 0.514 ± 0.039; in the assay on E. coli TESEC Mtb DapB (setting [11]), 0.213 ± 0.036; with E. coli TESEC Mtb DapB (setting [12]), 0.221 ± 0.018; with E. coli TESEC Mtb Alr [3] (setting [13]), 0.412 ± 0.017; in the assay on E. coli TESEC Mtb Alr [3] (setting [14]), 0.2863 ± 0.0016.
`CC[C@@]1([C@@H]2O[C@@H]([C@H]3O[C@@](O)(CO)[C@H](C)C[C@@H]3C)C[C@@H]2C)CC[C@H]([C@]2(C)CC[C@]3(C[C@H](O)[C@@H](C)[C@@H]([C@@H](C)[C@@H](OC)[C@H](C)C(=O)O)O3)O2)O1` [Monensin sodium salt]: the growth in assay [1] worked out at 0.218 ± 0.0078; with E. coli TESEC Mtb Alr [2] (setting [4]), 0.279 ± 0.017; with E. coli TESEC Mtb Alr [2] (setting [5]), 0.264 ± 0.0038; with E. coli TESEC Mtb Alr [2] (setting [6]) it was 0.207 ± 0.028; with E. coli TESEC Mtb Alr [2] (setting [7]), 0.159 ± 0.0076; with E. coli TESEC Mtb Alr [2] (setting [8]), 0.138 ± 0.0041. Further, the growth with E. coli TESEC Mtb Asd (setting [9]) was 0.295 ± 0.028; in the assay with E. coli TESEC Mtb Asd (setting [10]) it was 0.408 ± 0.016; with E. coli TESEC Mtb DapB (setting [11]), 0.162 ± 0.01; in the assay with E. coli TESEC Mtb DapB (setting [12]), 0.167 ± 0.0025; in the assay with E. coli TESEC Mtb Alr [3] (setting [13]), 0.384 ± 0.007; in the assay on E. coli TESEC Mtb Alr [3] (setting [14]), 0.149 ± 0.013.
On to `CC(CCc1ccccc1)NC(C)C(O)c1ccc(O)cc1` (centres undefined) [Nylidrin], for which the growth in assay [1] was determined as 0.215 ± 0.0087; in the assay with E. coli TESEC Mtb Alr [2] (setting [4]) it was 0.297 ± 0.018; in the assay on E. coli TESEC Mtb Alr [2] (setting [5]), 0.285 ± 0.013; in the assay on E. coli TESEC Mtb Alr [2] (setting [6]) it was 0.167 ± 0.0039; with E. coli TESEC Mtb Alr [2] (setting [7]), 0.16 ± 0.0093; in the assay with E. coli TESEC Mtb Alr [2] (setting [8]), 0.144 ± 0.002. Also, the growth came out at 0.351 ± 0.062 in the assay on E. coli TESEC Mtb Asd (setting [9]); 0.495 ± 0.048 in the assay on E. coli TESEC Mtb Asd (setting [10]); 0.222 ± 0.027 with E. coli TESEC Mtb DapB (setting [11]); 0.243 ± 0.0092 with E. coli TESEC Mtb DapB (setting [12]); 0.404 ± 0.014 in the assay on E. coli TESEC Mtb Alr [3] (setting [13]); 0.316 ± 0.013 in the assay with E. coli TESEC Mtb Alr [3] (setting [14]).
Take `Fc1ccc(C(OCCN2CCN(CCCc3ccccc3)CC2)c2ccc(F)cc2)cc1`: the growth turned out to be 0.0433 ± 0.0027 in assay [1]; 0.04027 ± 0.00025 in the assay with E. coli TESEC Mtb Alr [2] (setting [4]); 0.0453 ± 0.00061 in the assay on E. coli TESEC Mtb Alr [2] (setting [5]); 0.0419 ± 0.0013 in the assay on E. coli TESEC Mtb Alr [2] (setting [6]); 0.045 ± 0.00035 in the assay with E. coli TESEC Mtb Alr [2] (setting [7]); 0.0435 ± 0.00049 in the assay with E. coli TESEC Mtb Alr [2] (setting [8]). Also, the growth was determined as 0.0464 ± 0.00055 with E. coli TESEC Mtb Asd (setting [9]); 0.04613 ± 0.00046 with E. coli TESEC Mtb Asd (setting [10]); 0.0461 ± 0.00026 in the assay on E. coli TESEC Mtb DapB (setting [11]); 0.0459 ± 0.00085 in the assay on E. coli TESEC Mtb DapB (setting [12]); 0.235 ± 0.15 in the assay on E. coli TESEC Mtb Alr [3] (setting [13]); 0.0503 ± 0.0006 with E. coli TESEC Mtb Alr [3] (setting [14]).
`CO[C@]12C[C@@H](COC(=O)c3cncc(Br)c3)CN(C)[C@@H]1Cc1cn(C)c3cccc2c13` [Nicergoline]: the growth was 0.174 ± 0.0043 in assay [1]; 0.184 ± 0.0071 with E. coli TESEC Mtb Alr [2] (setting [4]); 0.194 ± 0.0054 in the assay with E. coli TESEC Mtb Alr [2] (setting [5]); 0.223 ± 0.0047 in the assay with E. coli TESEC Mtb Alr [2] (setting [6]); 0.102 ± 0.0052 in the assay on E. coli TESEC Mtb Alr [2] (setting [7]); 0.184 ± 0.0056 in the assay with E. coli TESEC Mtb Alr [2] (setting [8]). Further, the growth with E. coli TESEC Mtb Asd (setting [9]) was 0.221 ± 0.021; in the assay with E. coli TESEC Mtb Asd (setting [10]), 0.279 ± 0.056; in the assay with E. coli TESEC Mtb DapB (setting [11]) it was 0.227 ± 0.014; in the assay with E. coli TESEC Mtb DapB (setting [12]), 0.277 ± 0.028; in the assay with E. coli TESEC Mtb Alr [3] (setting [13]), 0.416 ± 0.005; in the assay with E. coli TESEC Mtb Alr [3] (setting [14]) it was 0.268 ± 0.015.
Take `COc1cc2c(c(OC)c1OC)-c1ccc(OC)c(=O)cc1[C@@H](NC(C)=O)CC2` [Colchicine]: the growth in assay [1] was 0.226 ± 0.0076; with E. coli TESEC Mtb Alr [2] (setting [4]), 0.262 ± 0.034; in the assay with E. coli TESEC Mtb Alr [2] (setting [5]), 0.267 ± 0.0042; in the assay on E. coli TESEC Mtb Alr [2] (setting [6]), 0.204 ± 0.025; with E. coli TESEC Mtb Alr [2] (setting [7]), 0.185 ± 0.0039; in the assay with E. coli TESEC Mtb Alr [2] (setting [8]) it was 0.144 ± 0.0049. Moreover, the growth in the assay on E. coli TESEC Mtb Asd (setting [9]) is 0.276 ± 0.063; in the assay with E. coli TESEC Mtb Asd (setting [10]), 0.355 ± 0.1; in the assay with E. coli TESEC Mtb Alr [3] (setting [13]), 0.423 ± 0.038; with E. coli TESEC Mtb Alr [3] (setting [14]), 0.322 ± 0.0069.

These data come from the supplement of paper PMC9262897, “Low-cost anti-mycobacterial drug discovery using engineered E. coli” (Nature Communications, 2022).
